In PubChem BioAssay AID588352 (The Scripps Research Institute Molecular Screening Center, 2011):
About 620 (0.17%) of roughly 360,000 compounds were called active. Many of the other results were omitted from the sample, so actives are more common in it than they were. Values without a mark were called inactive.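 Rule for the calls: active = inhibition above a per-campaign cutoff, the mean of all compounds plus 3 SD (cut at about 60% in these data); inactive = the rest.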

target: Nuclear receptor coactivator 3 (Homo sapiens) (UniProt Q9Y6Q9); assay: NCOA3 GAL4-fusion reporter inhibition – cell-based, luminescence, primary screen (AID 588352); settings: HEK293 GAL4-SRC3 luciferase reporter, at 3.6 µM, active compounds read high;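 note: 0% = DMSO-treated cells and 100% = gossypol-treated cells at 36 µM; higher means less SRC3-driven luciferase light from the GAL4 reporter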
Sequence (Q9Y6Q9 whole entry, looked up, the tested form may be a part): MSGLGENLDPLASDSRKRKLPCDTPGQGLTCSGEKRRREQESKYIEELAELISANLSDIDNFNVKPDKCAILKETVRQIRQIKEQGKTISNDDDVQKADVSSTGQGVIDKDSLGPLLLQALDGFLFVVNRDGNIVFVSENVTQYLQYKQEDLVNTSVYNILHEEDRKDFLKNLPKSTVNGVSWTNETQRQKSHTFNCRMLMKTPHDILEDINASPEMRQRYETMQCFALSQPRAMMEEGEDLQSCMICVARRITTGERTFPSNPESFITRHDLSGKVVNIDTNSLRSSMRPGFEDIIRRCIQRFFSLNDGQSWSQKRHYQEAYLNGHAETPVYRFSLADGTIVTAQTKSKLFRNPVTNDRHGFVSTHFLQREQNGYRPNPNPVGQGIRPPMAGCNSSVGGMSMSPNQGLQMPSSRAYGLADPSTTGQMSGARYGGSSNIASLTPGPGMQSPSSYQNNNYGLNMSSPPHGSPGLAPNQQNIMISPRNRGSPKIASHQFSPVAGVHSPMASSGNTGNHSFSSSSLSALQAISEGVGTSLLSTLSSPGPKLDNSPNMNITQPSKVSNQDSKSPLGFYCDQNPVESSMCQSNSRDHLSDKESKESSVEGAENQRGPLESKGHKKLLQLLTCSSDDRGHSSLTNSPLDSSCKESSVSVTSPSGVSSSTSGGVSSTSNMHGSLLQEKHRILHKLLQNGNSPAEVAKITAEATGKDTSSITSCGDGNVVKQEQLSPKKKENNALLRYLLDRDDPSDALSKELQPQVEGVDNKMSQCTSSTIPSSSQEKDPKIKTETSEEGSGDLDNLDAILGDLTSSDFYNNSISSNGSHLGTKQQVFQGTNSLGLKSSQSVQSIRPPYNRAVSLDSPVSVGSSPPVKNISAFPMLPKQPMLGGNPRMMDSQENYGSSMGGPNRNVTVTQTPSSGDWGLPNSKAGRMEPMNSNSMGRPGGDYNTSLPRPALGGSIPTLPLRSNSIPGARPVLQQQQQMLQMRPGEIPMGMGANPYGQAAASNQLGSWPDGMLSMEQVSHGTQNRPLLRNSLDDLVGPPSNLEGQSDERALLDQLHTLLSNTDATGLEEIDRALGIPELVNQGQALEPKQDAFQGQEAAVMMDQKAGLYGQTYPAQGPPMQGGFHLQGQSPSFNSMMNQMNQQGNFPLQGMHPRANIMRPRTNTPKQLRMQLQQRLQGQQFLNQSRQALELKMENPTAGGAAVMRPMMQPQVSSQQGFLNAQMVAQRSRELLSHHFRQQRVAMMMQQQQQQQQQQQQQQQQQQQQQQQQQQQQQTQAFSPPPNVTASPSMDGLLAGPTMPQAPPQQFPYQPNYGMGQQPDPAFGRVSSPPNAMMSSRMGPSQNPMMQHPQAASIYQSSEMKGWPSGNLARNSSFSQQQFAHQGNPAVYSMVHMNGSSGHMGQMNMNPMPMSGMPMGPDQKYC

SMILES | inhibition
CN(Cc1cccs1)C(=O)CN1C(=O)c2ccccc2S1(=O)=O | -22.1%
Cc1c(C(=O)c2cccc([N+](=O)[O-])c2)c2ccccn2c1CCC#N | 26.8%
CN(CC(=O)Nc1ccc(C(N)=O)cc1)S(=O)(=O)c1ccc2c(c1)OCCO2 | -5.47%
CCOc1cc(C2/C(=C(/O)c3ccc(S(=O)(=O)N4CCCCC4)cc3)C(=O)C(=O)N2CCOC)ccc1O (stereo unspecified) | -17.2%
COc1cccc2cc(C(=O)NCc3ccc(C)cc3)c(=N)oc12 | 14.3%
COc1ccc(CNC(=O)COC(=O)C2=Cc3ccccc3OC2)cc1 | -19.6%
Cc1ccc(Cn2c(C)c3cnn(CC(=O)NCCN4CCOCC4)c(=O)c3c2C)cc1 | -3.71%
COc1ccccc1NS(=O)(=O)c1ccc(C)c(C(=O)NNC(=O)c2csc(N3CCOCC3)n2)c1 | -18.4%
Cn1c(CC(=O)Nc2ccc(F)cc2)nnc1SCC(=O)NC1CCCCC1 | -3.83%
O=C(N/N=C/c1ccccc1O)/C(=C/c1ccccc1)CCO | 43.6%
CCc1nnc(NC(=O)CCN(c2ccc(C)cc2)S(=O)(=O)c2ccccc2)s1 | 3.02%
Cc1ccc(S(=O)(=O)Nc2ccccc2CNc2c(C)n(C)n(-c3ccccc3)c2=O)cc1 | 22.2%
CC1(C)CC(N2CCN(C(c3ccccc3)c3ccccc3)CC2)=CC(=[N+]2CCCCC2)C1 | 80% (active)
CNS(=O)(=O)c1ccc(N2CCCC2=O)c([N+](=O)[O-])c1 | 0.16%
N#C/C(=C(\O)CCl)c1nnc2n1CCCCC2 | 9.47%
Clc1cccc(Cl)c1Cn1nnc(-c2cccs2)n1 | -55.9%
COCc1ccc(C(=O)NC2CC(C)(C)Cc3c2cnn3-c2ccc(C)cc2)o1 (stereo unspecified) | 16.3%
O=C(O)c1ccccc1C(=O)NC1=NN(c2ccccc2)CC1 | 3.76%
CN(c1ccc2nc3ccccc3c(=O)n2n1)C1CCCCC1 | 73.1% (active)
Cc1ccc(C(=O)NNC(=O)OC(C)(C)C)c(Cl)c1 | -22.3%
CCCOc1ccc(Cc2c(O)nc(N)[nH]c2=O)cc1C | 1.06%
CCOC(=O)CN(C)S(=O)(=O)c1ccc(-c2cc(C(=O)OC)sc2C(F)(F)F)cc1 | 9.38%
CCC(O)C1CCN(Cc2cn(-c3ccc(OC)cc3)nc2-c2cccc(F)c2)CC1 (stereo unspecified) | 14%
CC(C)CC(CO)N1CCN(C(=O)c2ccc(Cl)cc2Cl)CCC1=O (stereo unspecified) | 5.22%
Cc1cccc(-n2c(Cc3cc(=O)[nH]c(=O)[nH]3)nnc2SC(C)C)c1 | 1.68%
Nc1nc(SCC(=O)NNc2c(Cl)cc(Cl)cc2Cl)n[nH]1 | 18%
